Whole data set: some 33,000 sequences, median “E-score (-0.5 to 0.5)” near -0.056, cut for the highest 2% near 0.38. The sample as a whole holds a higher share of the highest values than the screen did.
molecular target: Stb4 (UniProt P50104); experiment: PBM E-score (8-mer binding enrichment) (E-score (-0.5 to 0.5)); higher = stronger / more preferred TF binding; conditions: protein concentration: 200 nM; construct: GST-DNA-binding domain
Description: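 Universal 'all 10-mer' protein binding microarrays (Agilent AMADID 015681) probed with GST-tagged S. cerevisiae TFs (full-length or DBD) made by in vitro transcription/translation (PURExpress), about 100-200 nM. Bound TF was detected with fluorescent anti-GST. Each ungapped 8-mer (which stands for itself and its reverse complement) is scored by the PBM enrichment score (E-score), a modified Wilcoxon-Mann-Whitney statistic from -0.5 to +0.5, computed with the Universal PBM Analysis Suite. Scale: above 0.35 generally sequence-specific binding.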

Chain of UniProt P50104 (P50104 whole entry, the tested form may be a part): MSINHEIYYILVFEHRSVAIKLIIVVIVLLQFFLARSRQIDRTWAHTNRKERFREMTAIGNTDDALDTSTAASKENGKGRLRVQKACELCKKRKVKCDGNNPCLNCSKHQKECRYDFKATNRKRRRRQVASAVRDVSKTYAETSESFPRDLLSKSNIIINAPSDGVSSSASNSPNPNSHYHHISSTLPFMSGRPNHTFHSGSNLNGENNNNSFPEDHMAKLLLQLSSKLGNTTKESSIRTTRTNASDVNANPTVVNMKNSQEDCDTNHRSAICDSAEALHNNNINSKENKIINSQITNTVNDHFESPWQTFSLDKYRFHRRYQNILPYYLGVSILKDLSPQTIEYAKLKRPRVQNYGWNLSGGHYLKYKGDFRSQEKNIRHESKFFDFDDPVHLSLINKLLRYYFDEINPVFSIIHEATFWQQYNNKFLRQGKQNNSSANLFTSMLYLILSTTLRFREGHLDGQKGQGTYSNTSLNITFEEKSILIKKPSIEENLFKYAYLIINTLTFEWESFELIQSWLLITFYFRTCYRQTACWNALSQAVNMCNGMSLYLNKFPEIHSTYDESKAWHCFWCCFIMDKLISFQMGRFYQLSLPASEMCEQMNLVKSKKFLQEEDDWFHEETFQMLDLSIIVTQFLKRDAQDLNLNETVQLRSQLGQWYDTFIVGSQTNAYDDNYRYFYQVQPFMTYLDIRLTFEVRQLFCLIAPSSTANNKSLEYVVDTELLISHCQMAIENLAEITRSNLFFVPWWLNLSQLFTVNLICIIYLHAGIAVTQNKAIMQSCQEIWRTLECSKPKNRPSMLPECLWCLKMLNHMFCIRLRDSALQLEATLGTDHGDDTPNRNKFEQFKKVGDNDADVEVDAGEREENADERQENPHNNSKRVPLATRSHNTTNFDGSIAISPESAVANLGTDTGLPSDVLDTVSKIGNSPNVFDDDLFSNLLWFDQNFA

| Sequence | PBM E-score |
| --- | --- |
| AATCCTTA | -0.0563 |
| AATCGAAT | 0.00368 |
| ATTAGGCA | -0.144 |
| AGGTCCCG | 0.325 |
| AAGAAATA | -0.0625 |
| GTCCGAAA | 0.337 |
| CGTCGGCA | 0.38 |
| GTAGTTCA | 0.0756 |
| ATCCCTTC | -0.183 |
| ACCAGGCG | -0.159 |
| GACGGAAA | 0.36 |
| CGGCGGAA | 0.408 |
| ACATTTCC | 0.141 |
| ATACCCAA | -0.0395 |
| ACCTTCGT | -0.0808 |
| ACTCTCGA | -0.214 |
| GTTGCCCA | -0.0723 |
| AATGCCGA | 0.415 |
| CGAGCCAA | 0.00699 |
| AGCGCTCG | -0.0312 |
| CGTTCCGC | 0.412 |
| CTGCCGAA | 0.411 |
| ACGTTCAG | -0.252 |
| ATCCGGGC | 0.405 |
| AGGGCCAT | -0.253 |

| Sequence | PBM E-score |
| --- | --- |
| AACCGCCG | 0.22 |
| ATCGGCGG | 0.327 |
| CACGGAAC | 0.352 |
| CGCATCCG | 0.408 |
| AACGCACC | -0.0468 |
| AGAGGATG | -0.0042 |
| TCGGCCGA | 0.419 |
| ACACGAAG | 0.00748 |
| AGGTACGA | -0.0929 |
| CACCTGCG | -0.018 |
| CGTCGGAA | 0.452 |
| ACCCCGAG | 0.333 |
| CTCTTTGA | -0.285 |
| ATGTCGTA | -0.29 |
| ATACCAGC | -0.121 |
| ATCCGCGA | 0.247 |
| CGATACTC | 0.065 |
| AACTAAGT | -0.0531 |
| GTAGCAAA | -0.0766 |
| GCGGAACA | 0.335 |
| CGGATAAG | 0.41 |
| CTAAGTCA | -0.0795 |
| TCTTGCAA | 0.0931 |
| CGGTCCCC | 0.141 |
| AGGAAGTA | 0.112 |

| Sequence | PBM E-score |
| --- | --- |
| CGGAAAAC | 0.37 |
| GCGAACGC | -0.0479 |
| GCGCATTA | 0.00939 |
| GCCCGACA | 0.187 |
| GTTCTCGA | -0.166 |
| AGGACTGA | -0.0328 |
| CTTCCGCC | 0.297 |
| ATCTATGA | -0.0937 |
| AGTCCCGA | 0.389 |
| GAGTCGGC | 0.223 |
| AGGTTTAC | -0.0584 |
| AGATTCCC | 0.127 |
| AGAGCCGG | 0.24 |
| CCGAACCC | 0.37 |
| ACGGCTAA | 0.264 |
| GTCTAAAA | -0.0585 |
| GTATCGGA | 0.39 |
| CGGAAGCC | 0.41 |
| CGCAAGAA | 0.0756 |
| GAGTCCCC | -0.0682 |
| AGGGATGG | -0.174 |
| TCTCCGAA | 0.384 |
| ATTCCGGA | 0.405 |
| AAGATCCA | -0.0259 |
| AGTTCTCG | 0.0181 |

| Sequence | PBM E-score |
| --- | --- |
| GTCGGCAA | 0.368 |
| CAACTAGG | -0.0487 |
| AAGCCGGA | 0.355 |
| ATCGGCCG | 0.305 |
| CCGCTCTA | 0.0787 |
| CGCTTCCA | -0.0326 |
| AGGCTCGA | -0.126 |
| AACACCGG | 0.248 |
| CGCGGGAG | 0.172 |
| AGTGCACC | 0.0754 |
| GTTTCGGA | 0.43 |
| ATTTCGCG | 0.0954 |
| CGGATGAG | 0.369 |
| CCGACGCC | 0.343 |
| GGAGCCCA | -0.203 |
| ACGCCGTA | -0.208 |
| CCAGACTA | -0.229 |
| AGGATCCC | 0.0362 |
| TATTTCGA | 0.00011 |
| CGGAAAAA | 0.446 |
| AATCCGCC | 0.218 |
| CGCTGAAC | 0.00896 |
| CCGATCCC | 0.34 |
| ATGCTCGA | -0.139 |
| ATGATTTC | 0.0687 |

| Sequence | PBM E-score |
| --- | --- |
| CGATTAAG | -0.128 |
| GGGAACCA | -0.0292 |
| GACCTGCC | 0.0159 |
| AATGATTG | -0.164 |
| CACGGCCC | 0.0623 |
| GAGTGATC | -0.021 |
| CCACGGGA | 0.223 |
| ACCCATAG | -0.221 |
| TGCACTAA | -0.112 |
| AAGGCTAC | -0.0344 |
| ACCGAGCT | 0.365 |
| ACTCGGGA | 0.44 |
| GAGCCGTA | 0.191 |
| CCGCTATA | 0.0382 |
| ACGGATGC | 0.298 |
| AATTAAAT | -0.0575 |
| CTCGGCAC | 0.451 |
| ATCCGACG | 0.452 |
| CACCGAAA | 0.201 |
| CCGAGATA | 0.405 |
| CGTTCCCC | -0.014 |
| CCCGAGGG | 0.404 |
| GTAGCCTA | -0.382 |
| ACGAGCGG | 0.0575 |
| CGTATTGA | -0.271 |

| Sequence | PBM E-score |
| --- | --- |
| CCTTCCTA | -0.354 |
| CAGGCCAA | -0.0749 |
| GGGGATAA | 0.00287 |
| CGTAGGGC | -0.195 |
| CATCTCGA | -0.252 |
| AGTTCATC | -0.107 |
| CATTCGGC | 0.409 |
| ATTCCGAG | 0.472 |
| CAATGTCC | 0.00172 |
| ACGAACAA | 0.079 |
| AGGCTAGC | -0.217 |
| GTTGCCGA | 0.458 |
| CGGTGCTA | 0.103 |
| GGATTCCA | 0.13 |
| AGCATTCA | -0.0667 |
| TACTCGAA | -0.25 |
| AGGAACTA | 0.0365 |
| GGATCCTA | 0.122 |
| GCGAGTAC | -0.0817 |
| TTCCAGAA | -0.0529 |
| TAGTAACA | -0.0586 |
| CCTCGGAG | 0.408 |
| ACCTCGGC | 0.415 |
| CACTTCCG | 0.397 |
| CGGATCCG | 0.462 |

| Sequence | PBM E-score |
| --- | --- |
| GCGAGGCC | -0.243 |
| CGTGCTTA | -0.0565 |
| TACGAGGA | -0.193 |
| CTGGGAAA | -0.168 |
| GCCGAGAA | 0.406 |
| ACCGAATC | 0.357 |
| CACTCGGC | 0.402 |
| TCCGGAGA | 0.335 |
| AGCTGGAT | -0.0862 |
| CTCGAGGA | -0.188 |
| ATCCACGG | 0.109 |
| CACTAAAC | -0.0976 |
| CCTCCACC | -0.0886 |
| AACCCGAT | 0.285 |
| CTCGGTTA | 0.44 |
| CAATCTGA | -0.0386 |
| CCCGGACC | 0.26 |
| AATCCGAG | 0.407 |
| CAGCCAAA | -0.0614 |
| CAATTTGA | -0.046 |
| GATCCAAC | 0.104 |
| CTCCGATC | 0.229 |

From the supplement of paper PMC3334620
